# Screening results as filed in PubChem.
# Shown are actives, neighbours in structure and some others; about 2.3% of the full set was active somewhere.
# M1 antag = antagonists of human M1 muscarinic receptor; inhibition, % at 3 µM; AID 588852; 360,000 tested, 1.3% active; CHO-K1 hM1, Fluo-8 calcium fluorescence, ACh EC80 antagonist; P11229;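 active = percent inhibition above its own plate's cutoff, namely the mean of that plate's compound wells plus 3 SD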;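 note: peak over basal fluorescence ratio during 140 s after agonist addition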
# Target sequence (P11229 whole entry, looked up): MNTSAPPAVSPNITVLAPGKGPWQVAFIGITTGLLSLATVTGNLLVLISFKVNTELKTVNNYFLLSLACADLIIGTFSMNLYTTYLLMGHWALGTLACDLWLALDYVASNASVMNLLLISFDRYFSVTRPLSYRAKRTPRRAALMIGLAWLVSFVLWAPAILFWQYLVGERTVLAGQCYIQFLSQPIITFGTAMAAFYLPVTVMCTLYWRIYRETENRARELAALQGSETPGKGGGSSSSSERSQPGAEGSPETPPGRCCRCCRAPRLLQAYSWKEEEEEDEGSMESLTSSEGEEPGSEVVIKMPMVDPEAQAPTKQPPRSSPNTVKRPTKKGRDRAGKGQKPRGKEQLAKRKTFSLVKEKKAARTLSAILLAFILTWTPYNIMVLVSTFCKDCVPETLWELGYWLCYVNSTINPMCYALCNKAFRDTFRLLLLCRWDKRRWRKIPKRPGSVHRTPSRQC
# CHO-K1 Ca antag = nonselective inhibitor or artifact in parental CHO-K1 cells. ATP-induced calcium, Fluo-8 fluorescence. inhibition, % at 3 µM. 360,000 tested, 0.6% active. AID 602250;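 active = inhibition above a per-plate cutoff, the plate's mean sample inhibition plus 3 SD, cut at about 24% in these data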
# CHO-K1 Ca ag = nonselective activator or artifact in parental CHO-K1 cells; activation, % at 3 µM; 360,000 tested, 0.48% active; Fluo-8 calcium fluorescence; scaled to maximal ATP response, vehicle zero; in the data active = activation above about 15%;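 note: untransfected CHO-K1 host cells lacking M1 receptor as counterscreen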
# CHRM1 agonist = human M1 muscarinic receptor agonism | activation, % at 3 µM | P11229 | AID 588814 | 360,000 tested, 0.33% active | CHO-K1 hM1, Fluo-8 calcium fluorescence, agonist mode; 0% DMSO, 100% acetylcholine EC100;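 active = activation above the run's mean compound activation plus 3 SD, cut at about 16% in these data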;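 note: peak over basal fluorescence ratio within a 140 s kinetic read after compound addition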
# M1 PAM parental = counter-screen for M1 PAMs: effect in parental CHO-K1 cells; ATP EC20, Fluo-8 calcium fluorescence; 0% at ATP EC20, 100% at ATP max; activation, % at 3 µM; 360,000 tested, 0.02% active; AID 602247;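 active = activation above the run cutoff, the mean activation of all test compounds plus 3 SD, cut at about 40% in these data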;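 note: peak over basal fluorescence ratio in a 140 s read after ATP addition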
# M1 PAM = positive allosteric modulators of human M1 muscarinic receptor; activation, % at 3 µM; P11229; 360,000 tested, 0.088% active; CHO-K1 hM1, Fluo-8 calcium fluorescence, ACh EC20; 0% = ACh EC20, 100% = maximal ACh; AID 588819; in the data active = activation above about 19%, passing the limit was not always enough
# Numbers stand for hits; 0 = inactive; - = no result given; ! = repeats disagree.
SMILES,M1 antag,CHO-K1 Ca antag,CHO-K1 Ca ag,CHRM1 agonist,M1 PAM parental,M1 PAM
C[C@]12CCC(=O)C=C1CC[C@@H]1[C@@H]2CC[C@@]2(C)[C@H]1CC[C@@]21CCC(=O)O1,31,0,0,0,0,0
CC(=O)Nc1ccc(NC(=O)Nc2cccc(Cl)c2)cc1,0,0,0,0,0,0
Nc1ncnc2nc(SCC(=O)Nc3ccccc3F)[nH]c12,0,0,0,0,0,0
O=C(COC(=O)COc1cccc(C(F)(F)F)c1)Nc1ccc(N2CCOCC2)cc1,0,0,0,0,0,0
CN(c1ccccc1C(=O)Nc1ccccc1-c1ccccc1)S(C)(=O)=O,0,0,0,0,0,0
CC(=O)N1CCN(C(=O)c2cccc(NS(=O)(=O)c3ccc(Br)cc3)c2)CC1,0,0,0,0,0,0
Cc1cccc(Nc2nc(-c3c(C)nc4ccccn34)cs2)c1,37.0,0,0,0,0,0
Brc1ccccc1OCCCN1CCCCCC1,0,0,0,0,0,0
O=C(CN1C(=O)NC2(CCCCC2)C1=O)N1CCN(S(=O)(=O)c2ccc(F)c(F)c2F)CC1,0,0,0,0,0,0
COc1ccccc1CC(=O)NNS(=O)(=O)c1ccc([N+](=O)[O-])cc1,0,0,0,0,0,0
C/C(=N\Nc1ccccn1)c1ccc(OC(F)F)cc1,0,0,17,0,0,0
CCOC1=C2CN(S(=O)(=O)c3ccc(C)cc3)[C@@H](c3ccccc3)C[C@H]2[C@H]2C(=O)N(c3ccccc3)C(=O)[C@H]2C1,0,28,0,0,0,0
Cc1ccc(CNC(=O)C(=O)Nc2nccs2)cc1,0,0,0,0,0,0
N#Cc1ccc(C(=O)NNC(=O)c2ccncc2)cc1,0,0,0,0,0,0
N#C/C(=C/c1ccc(N2CCOCC2)o1)C(=O)NC1CCCCC1,0,0,0,0,0,0
Cc1cccc2sc(N(CCCN(C)C)C(=O)c3ccco3)nc12,75.6,0,0,0,0,0
CCOC(=O)c1sc(-c2ccc(F)cc2)cc1N,0,0,0,0,0,0
Cc1ccc(-c2c[n+]3c(n2-c2ccccc2)SCC3)cc1,54,0,0,0,0,0
O=C(CN1CCCCC1)Nc1ccccc1-c1ccccc1,100.9,0,0,0,0,0
CCCc1ncc(C(O)(c2ccccc2)c2ccccc2)n1C,94,0,0,0,0,0
Cc1cc(S(=O)(=O)N2CCN(c3ccc(F)cc3)CC2)ccc1-n1cnnn1,0,0,0,0,0,0
O=C1NC[C@@H](CCCCN2CCN(CC3CCCCC3)C(=O)C2=O)N(CCC2CCCCC2)C1=O,-,0,0,-,0,-
CCN(CC)S(=O)(=O)c1cccc(NC(=O)CNc2cccc(S(=O)(=O)N3CCOCC3)c2)c1,33,0,0,0,0,0
O=C(CN1CCc2cc3c(cc2C1)OCCCO3)Nc1ccc(S(=O)(=O)N2CCCC2)cc1,50,0,0,0,0,0
Cc1ccccc1-c1nc2cc(N)ccc2o1,0,0,0,0,0,0
SMILES,M1 antag,CHO-K1 Ca antag,CHO-K1 Ca ag,CHRM1 agonist,M1 PAM parental,M1 PAM
COC(=O)Cc1ccc(OC2(C)CCN(Cc3ccccc3)C2)cc1 (stereo not drawn),53,0,0,0,0,0
OCCC1CN(Cc2c(F)cccc2Cl)CCN1C1CCCC1 (stereo not drawn),57,0,0,0,0,0
CO/N=C\c1cc(C(=O)c2ccc(Cl)cc2Cl)cn1C,0,0,0,0,0,0
COC(=O)N1CCN(c2ccc(Cl)c(Cl)c2)CC1,0,0,0,0,0,0
CCOc1ccc(-c2cc(C(=O)N3CCN(c4ccccn4)CC3)c3ccccc3n2)cc1,0,0,0,0,0,0
CCn1ccnc1CNC(=O)c1ccc2oc(C(C)C)nc2c1,57.4,0,0,0,0,0
Cn1nc(C(F)(F)F)c(-c2ccc(F)cc2)c1NC(=O)c1cccnc1,0,0,0,0,0,0
COc1ccccc1CNC(=O)CN(C)S(=O)(=O)c1ccc2c(c1)n(C)c(=O)c(=O)n2C,0,0,0,0,0,0
CCCOc1ccc(C(=O)NNC(=S)NC(=O)c2ccco2)cc1,0,0,60,67,0,0
CCN1CCN(c2cc(C(C)(C)C)nc3c(-c4ccccc4)c(C)nn23)CC1,0,0,18,0,0,0
Cc1ccc(C#CC[N+]2(CC#Cc3ccc(C)cc3)CCCCC2)cc1,48,0,0,0,0,0
O=S(=O)(c1cccc(Br)c1)N1CCN(c2ncnc3scc(-c4ccccc4)c23)CC1,0,0,0,0,0,0
O=C(CN1CCCC1)NCc1ccccc1,0,0,0,0,0,0
COc1ccc(NC(=O)NC(C)c2ccccc2)cc1 (stereo not drawn),0,0,0,0,0,0
CC1Sc2ccc(S(=O)(=O)N3CCC(C(=O)NCc4ccccc4)CC3)cc2NC1=O (stereo not drawn),0,0,0,0,0,0
COC(=O)c1ccc(COC(=O)c2ccc(SC)cc2OC)cc1,0,0,20,0,0,0
O=C(CSC1=NS(=O)(=O)c2cc(Cl)ccc2N1)NCc1ccc(F)cc1,0,29.7,0,0,0,0
O=C(CCc1c[nH]c2ccccc12)N[C@@H](Cc1c[nH]c2ccc(O)cc12)C(=O)O,0,0,0,0,0,0
CCOC(=O)COc1nc(-c2ccccc2)cc(-c2ccco2)c1C#N,40,0,0,0,0,0
COc1ccc(Br)cc1C=NNS(=O)(=O)c1ccc(C)cc1,33,0,0,0,0,0
CC(=O)C1=C(C)OC(N)=C(C#N)C1c1cc2cc(C)c(C)cc2nc1Cl (stereo not drawn),0,0,0,0,0,0
CC(Oc1ccc(C#N)cc1)C(=O)Nc1ccc(-n2cnnn2)cc1 (stereo not drawn),0,0,0,17,0,0
NS(=O)(=O)c1ccc(-c2ccc(/C=N/Nc3ccc(C(=O)O)cc3)o2)cc1,0,0,0,0,0,0
COc1cc(CCC(=O)OCC(=O)Nc2sccc2C(N)=O)cc(OC)c1OC,37,39,0,0,0,0
Cc1ccc(S(=O)(=O)NNC(=O)C2CCN(Cc3ccccc3)CC2)cc1,80,0,0,0,0,0
SMILES,M1 antag,CHO-K1 Ca antag,CHO-K1 Ca ag,CHRM1 agonist,M1 PAM parental,M1 PAM
C[N+]1(C)CCC(=C2c3ccccc3CC(=O)c3sccc32)CC1,95,0,0,0,0,0
Cc1cc(C)nc(NC(=O)C2c3ccccc3Oc3ccccc32)n1,0,0,0,0,0,0
CC(NC(=O)Nc1ccc(Cl)c(Cl)c1)C(c1ccccc1)N1CCOCC1 (stereo not drawn),0,0,38.2,30.4,0,0
CCCCn1c(N)c(N(CCOC)C(=O)C(C)N2C(=O)c3ccccc3C2=O)c(=O)[nH]c1=O (stereo not drawn),0,0,0,0,0,0
Cc1nc2sc(C(c3ccc(Cl)cc3)N3CC(C)OC(C)C3)c(O)n2n1 (stereo not drawn),0,0,0,0,0,23
Cc1ccc(/C=N/NC(=O)c2nnn(-c3nonc3N)c2-c2ccccc2)o1,0,0,21.9,0,0,0
